Active and inactive are the calls of the source. How the source made its calls: active means hit-call score of the fitted dose curve at least 0.9, where 1 is the maximum; inactive means score below 0.9.
molecular target: Transcription factor E2F1 (Homo sapiens) (UniProt Q01094); assay: ATG_E2F_CIS: Attagene CIS-FACTORIAL HepG2 Assay for human E2F Transcription Factor 1 (AID 2282935); conditions: HepG2 Attagene cis-reporter, E2F reporter RNA transcripts; actives raise or lower the signal
Description: ATG_CIS is a cell-based, multiplexed-readout assay that uses HepG2, a human liver cell line, with measurements taken at 24 hours after chemical dosing in a 24-well plate.ATG_E2F_CIS is one of 52 assay component(s) measured or calculated from the ATG_CIS assay. It is designed to make measurements of mRNA induction, a form of inducible reporter, as detected with fluorescence intensity signals by Reverse transcription polymerase chain reaction (RT-PCR) and Capillary electrophoresis technology.Data from the assay component ATG_E2F_CIS was analyzed into 1 assay endpoint. This assay endpoint, ATG_E2F_CIS, was analyzed with bidirectional fitting relative to DMSO as the negative control and baseline of activity. Using a type of inducible reporter, measures of mRNA for gain or loss-of-signal activity can be used to understand the reporter gene at the transcription factor-level as they relate to the gene E2F1. Furthermore, this assay endpoint can be referred to as a primary readout, because this assay has produced multiple assay endpoints where this one serves a reporter gene function. To generalize the intended target to other relatable targets, this assay endpoint is annotated to the dna binding intended target family, where the subfamily is E2F transcription factor.
Human liver HepG2 cells are transiently transfected with multiple reporter transcription units (MRTUs) in 6-well plates using FuGene 6 reagent (Roche; 3 ml FuGene/1 mg DNA). The MRTU constructs are regulated by a cis-regulating element (promoter). […] A major difference between the CIS and TRANS system is that in CIS activities of endogenous TFs are measured, whereas the TRANS assay evaluates changes in activities of exogenous, chimeric NR-Gal4 proteins. […] At the end of 24 hour incubation, total RNA was isolated using TriZol reagent (Invitrogen). The isolated RNA is then reverse-transcribed using oligo(dT) primer and Mo-MLV reverse transcriptase (Invitrogen) with DNAse I (Ambion) treatment for 30 min. The one-tenth of the produced cDNA was amplified by PCR using Taq DNA polymerase (Invitrogen) and two reporter sequence-specific primers. The PCR products were fluorescently labeled by primer extension with 6-arboxyfluorescein (6-FAM) 5'-labeled reporter sequence-specific primer (2 min at 95 C, 20 s at 68 C and 10 min at 72 C) and these products were digested with 5U of HpaI (New England Biolabs) for 2h at 37 C. The fragments were purified using Qiaquick PCR columns (Qiagen), analyzed on an ABI 3130xL genetic analyzer (Applied Biosystems) with peak positions identified by using a set of X-rhodamine (ROX)-labeled MapMarker1000 molecular weight standards (BioVentures). The raw capillary electrophoresis data was processed using Attagraph software (Attagene).

Transcription factor E2F1 (Homo sapiens), sequence (Q01094 whole entry, looked up): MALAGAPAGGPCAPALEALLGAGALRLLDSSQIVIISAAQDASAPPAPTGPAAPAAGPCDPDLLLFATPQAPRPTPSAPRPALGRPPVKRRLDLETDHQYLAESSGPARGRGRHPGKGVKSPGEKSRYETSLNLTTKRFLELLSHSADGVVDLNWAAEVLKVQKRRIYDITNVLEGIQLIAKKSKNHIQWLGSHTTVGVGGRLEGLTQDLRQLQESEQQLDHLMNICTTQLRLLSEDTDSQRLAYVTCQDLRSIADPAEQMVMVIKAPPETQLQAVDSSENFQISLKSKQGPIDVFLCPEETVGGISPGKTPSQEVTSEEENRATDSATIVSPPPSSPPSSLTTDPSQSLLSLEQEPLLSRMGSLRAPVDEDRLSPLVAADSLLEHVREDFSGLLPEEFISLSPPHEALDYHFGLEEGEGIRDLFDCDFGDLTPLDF

SMILES	outcome	AC50
O=C1c2ccccc2C(=O)c2cc(S(=O)(=O)O)ccc21	inactive	
COC(=O)c1ccccc1C	inactive	
C=C(C)C(=O)OCCCCCCCCCCCC	inactive	
COC(Cc1ccccc1)OC	inactive	
CC(=O)OC/C=C(/C)CCC=C(C)C	inactive	
CC(C)=CCl	inactive	
Cc1noc(NS(=O)(=O)c2ccc(N)cc2)c1C	inactive	
CCCCCCCCCCCC(=O)N(C)CC(=O)O	inactive	
CCN1CN(CC)CN(CC)C1	inactive	
CCOC(=O)C1=NOC(c2ccccc2)(c2ccccc2)C1	inactive	
C=C(C)C(=O)OCC(O)COc1ccc(C(C)(C)c2ccc(OCC(O)COC(=O)C(=C)C)cc2)cc1 (stereo not given)	inactive	
CC(CC(C)C)=NO	inactive	
CC(CCC(=O)O)(c1ccc(O)cc1)c1ccc(O)cc1	inactive	
C=CC(=O)OCCCCCCOC(=O)C=C	inactive	
CCNc1nc(NC(C)(C)C)nc(OC)n1	inactive	
O=C1CCCCCCCCCCCN1	inactive	
CCN(CC)c1cccc(C)c1	inactive	
CC(C)COC(=O)CC(C(=O)OCC(C)C)S(=O)(=O)O (stereo not given)	inactive	
COC(=O)c1ccc(C(=O)OC)c(C(=O)OC)c1	inactive	
CC(C)CO	inactive	

SMILES	outcome	AC50
CCCCCCCCCCCCCCCCCCOS(=O)(=O)O	inactive	
CCCCCC[C@@H](O)C/C=C\CCCCCCCC(=O)OCC(O)CO (stereo not given in full)		133 µM (active)
Cc1cc(C)n(CO)n1	inactive	
CCCCCCCCCCCCc1ccc(O)cc1	inactive	
CC(=O)/C=C/C1C(C)=CCCC1(C)C (stereo not given)	inactive	
Cc1ccccc1CCO	inactive	
CC1(C)CCC[C@]2(C)[C@H]3CC(=O)O[C@]3(C)CC[C@@H]12	inactive	
O=C(Nc1ccccc1)c1cc(Cl)ccc1O	inactive	
CC1=CCC(C(C)C)C=C1 (stereo not given)	inactive	
C=Cc1cccc(C)c1	inactive	
COc1cc(C)ccc1O	inactive	
CCCC1CCCC(=O)O1 (stereo not given)	inactive	
Cc1cc(=O)[nH]c(=O)[nH]1	inactive	
CCCCC(CC)COS(=O)(=O)O (stereo not given)	inactive	
CCCCOC(=O)CCC(C)=O	inactive	
N#CC1(N)CCCCC1	inactive	
CC(=O)CCC1=C(C)CCCC1(C)C	inactive	
COc1ccc(-c2coc3cc(O)cc(O)c3c2=O)cc1	inactive	
CC/C=C\CCOC(=O)c1ccccc1O	inactive	
O=C1CCCCCCCCCCC1	inactive	

From PubChem BioAssay (EPA / NIEHS)
